In all, about 9,900 sequences were measured (“r (bound/input frequency ratio)”: median about 0.7, highest 2% from about 6.5 on). This excerpt belongs to a sample that is enriched for the highest values.
B1: ENSMUSG00000029636.74|Wasf3 (ssRNA)
RNA: GGGAGUUCUACAGUCCGACGAUCGCUUCGAUAUCCGCAUGCUACCCACGUCAGCUCUCUGCAAGAUCACUGGCUGUGUGUCUCAGUGAUGUCUUCCAACCAGUGGGUGAUACGUUUUCCUGUUUCUUCCCUUUGCAAAUUGAAUUCCAGGUAGAUAUGGUUGUAGAGGGGAAAGUUUAACAAAUCAGAAUGAAAUGUUUGUCUGUUUGCACACUGGGCCUGGUGGCCUCCAAGGAAAUGUGUACGAUCGUUUGCUUUCUCUAUCUUGGCGCUUGCAACCGAGAGCGGCCAUUUUUAUGAGGGGCUCUUGCGGUCGCACUAGUGUGGAAUUCUCGGGUGUCAAGG
B2: ENSMUSG00000004113.257|Cacna1b|213:217 (ssRNA)
RNA: GGGAGUUCUACAGUCCGACGAUCGCUUCGAUAUCCGCAUGCUAGAUGCUGAAGAGUGCAAAACGCUAGCAAAGAAGAGGCUGGGGUUAGAGGAAGAAGCCCGCACUGGCCGUGUUACAAGAAACUGGCAGGAAGGAAAUGGCCCUGGAACAGGCCAGGUGCCUAGAGCUAAGUCAGGCCCCUGGCUUAGCACUAGAAAAAAUAAAACCUCAUGGCUGCUUUGCAAAGGGAAAACCCAUGCUCAGGAAGGUGUUCACACACCACAGAUAGCUGGGAGGCCACGAGAGAAAGGUUGCACACAGACCUCUUGCGGUCGCACUAGUGUGGAAUUCUCGGGUGUCAAGG
B3: ENSMUSG00000028439.88|Fam219a (ssRNA)
RNA: GGGAGUUCUACAGUCCGACGAUCGCUUCGAUAUCCGCAUGCUAGGAAAGGGGUUUUGAGAAGAAAAGGAUCCAAGCAAUGGGGGCAGUUCUCACACCUCAGAGCCCCUCUCCCCAAACCCUGUGCCAGCCCAUAUACCUAUUUGUGUUUUCCCCUCAUCUCCAGAUGGGAAGCCUGGCAGCGCUGUCCAAAGGGAUACUGUCUCUCCAUUAGAUAACUCCUUCCACUGUCUCCCUCCCCCGCUUUCUUACUUUCUGAGGGUUGGGAAGGUAAGAUGGGCCUUAGAGAGAAGCCAGGUUUGGGGCUCUUGCGGUCGCACUAGUGUGGAAUUCUCGGGUGUCAAGG
B4: ENSMUSG00000031028.91|Tub (ssRNA)
RNA: GGGAGUUCUACAGUCCGACGAUCGCUUCGAUAUCCGCAUGCUACAAGCUGUAUGUAGAAAAAGCUCUGGUGGUCAGCAGAAAGCACUCCCACUUCAAAAGGGCCCAUUAGGCCCAAAGGGGGUUAGGAGUGGUAGGGAUAGGUGCGUGGCAGGUCCCUGCUAGGAUUGCAGGGGCCUGGCCAUGUGUAUUAGCUGGAGGCUUAGAAUGCUAGCUCAUUUGUUGCUACAGAUUUGCCCAGUGCUUGCACACGUAAGAACCCAGCUCUCAAGGCCAAAUAUCUGAGUGGAUGGGGAUGAUAGGAGCUCUUGCGGUCGCACUAGUGUGGAAUUCUCGGGUGUCAAGG
B5: ENSMUSG00000031028.31|Tub|122:126 (ssRNA)
RNA: GGGAGUUCUACAGUCCGACGAUCGCUUCGAUAUCCGCAUGCUACUGCCUGCCAAGACAGCCCUGCCUACCCUCUGUUCAUAGGCCCUCUAUGGGCUUUCUGGCCUUACCAACCAGAGACUGGCUGCUCUGCCUCUGCUGCUGAAGCAGGGGGGACAGCAAAUGGCAUACACAGGAGAAGAAUAUUUCUGUGCCCCAAGGUCAACACACAUGCCCAGUCCUGGGUCAGUCCCCUGCUGCAGUGGUGUUAUCACACCGGAAAGCCUCUUCACCUGGAGGUACAGAGGGAGAGGAAGCACAAGCCUCUCUUGCGGUCGCACUAGUGUGGAAUUCUCGGGUGUCAAGG
B6: ENSMUSG00000042529.154|Kcnj12 (ssRNA)
RNA: GGGAGUUCUACAGUCCGACGAUCGCUUCGAUAUCCGCAUGCUAAACACCAGAGUGGGUGCUUCUUAGAAAAGGACACUCAGGAAAUUAGUAUGGGGUCUGGGUCCCACAUCCCCAGGAAGUGGGUCAGCCCCACGUCCCCCGCUGGACUCACAGCUUGAGUUGUGCCUUAGAGACUCUGGUUGUCUGGCUUCCGUCAUUUCUGGUUUUCUCAGACUUGUUUAAUCUUUCCCUACUGCCCUAAGUCCACUCAUGAAGCUCCCCAGGCCCUUCUGAGAUUGCAGAGGCUGCUUGCUCAUAGCCAUCUCUUGCGGUCGCACUAGUGUGGAAUUCUCGGGUGUCAAGG
B7: ENSMUSG00000061578.1390|Ksr2|74:78;177:181 (ssRNA)
RNA: GGGAGUUCUACAGUCCGACGAUCGCUUCGAUAUCCGCAUGCUACUUUGUAAAUGAUUCUGUUGCCUUUUUCUAAACACAAAGUAUAUAUACCUAUAAAUGCUAUAUAUAUUAUAUAACACAAUAUACAUAAAGACUACUUCUUGUACAGCCCUCCACGGACCUCAGGCCCACUGUUUUCUCCAUGUCUGUCUGUACUGACUGUUGCAGAAUGAGCUGAUCAUACAUCUUGAUUCUCCAUUUUCCUUCUGGACCACAUGUCUCUUCCUUUUCCUUUUUAGAUCUGUCUUGCUCUCUGUCUCUCUCUCUUGCGGUCGCACUAGUGUGGAAUUCUCGGGUGUCAAGG
B8: ENSMUSG00000022095.44|Fam160b2 (ssRNA)
RNA: GGGAGUUCUACAGUCCGACGAUCGCUUCGAUAUCCGCAUGCUACUGGCUCCUAAGGCAGUGGUAUUCUUGGAGCCUUUUAGAGGAGCUAGAGGAUGGCCAGUGAGCGCCUAGAUGCUGCCCUGCAUGUGUUGCGUGACUAUCUCUGCUAUAUUGUGACCAGGGCCACAACAUGAGACAACUCCAGGGGCCAGGGAGAUGAACUGCUGUCUUUGAGGCUGGCUAAAAAAACAAUCCAGUCCAGAGAGAUGGGGAGGGGGGGAGCAAGAACCCUGUCUGUUACAUUAGGUAUCAUGGAAGCUGCUCUCUUGCGGUCGCACUAGUGUGGAAUUCUCGGGUGUCAAGG
B9: ENSMUSG00000029636.316|Wasf3 (ssRNA)
RNA: GGGAGUUCUACAGUCCGACGAUCGCUUCGAUAUCCGCAUGCUAUGGCAAAACUUUUUUUGGUAAGGUCCUUAUGCUCUCAGGGUGGAGGGAAGACAUUAAAGCUACGCAGCCAUUGUCAGGAUUUUUUCUACUGAUGUCACAUCAGAAUAUAACUAGUGGCUCCUUACUCACAAAUGUUCACGAGCUUCUCCGUUGUCACUUGUCCUGUAGUUUUGCCAACAAGUUAAUUUUAGUUUGAUUUUAUAGCUAGAGAGAAAGCUUUUGCCCGUUGCAUUCUGUAACCUUCAAAAGAAUGAGAAACGCUCUUGCGGUCGCACUAGUGUGGAAUUCUCGGGUGUCAAGG

The binders below were run against TDP-43 (Homo sapiens, UniProt Q13148 1-414) (assay: RNA Bind-n-Seq with designed 260-mer pool; 25 mM Tris-HCl, 150 mM KCl, 3 mM MgCl2, BSA (printed 500 mg/mL), 20 units/mL SUPERase IN; pH not stated; 500 nM RNA pool, 1 h, 4 C; TDP-43 5, 50, 500 nM; high values mean tight binding). Conditions: protein: recombinant; tags: SBP (GST cleaved off with PreScission; pGEX-GST-SBP).
In short: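 Streptavidin beads captured recombinant SBP-tagged TDP-43 at 5, 50 or 500 nM, and the beads were incubated for 1 h at 4 °C with 500 nM of an in vitro-transcribed pool of 260-nt 3′ UTR oligos in 25 mM Tris-HCl, 150 mM KCl, 3 mM MgCl2, BSA and SUPERase IN. After washing, bound RNA was eluted with biotin, reverse transcribed, PCR-amplified and sequenced. Binding is reported as R, the mapped-read-normalized abundance of each oligo in the bound sample divided by its abundance in the input. Two independent protein batches served as duplicates.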

Sequence of TDP-43 (Q13148 whole entry): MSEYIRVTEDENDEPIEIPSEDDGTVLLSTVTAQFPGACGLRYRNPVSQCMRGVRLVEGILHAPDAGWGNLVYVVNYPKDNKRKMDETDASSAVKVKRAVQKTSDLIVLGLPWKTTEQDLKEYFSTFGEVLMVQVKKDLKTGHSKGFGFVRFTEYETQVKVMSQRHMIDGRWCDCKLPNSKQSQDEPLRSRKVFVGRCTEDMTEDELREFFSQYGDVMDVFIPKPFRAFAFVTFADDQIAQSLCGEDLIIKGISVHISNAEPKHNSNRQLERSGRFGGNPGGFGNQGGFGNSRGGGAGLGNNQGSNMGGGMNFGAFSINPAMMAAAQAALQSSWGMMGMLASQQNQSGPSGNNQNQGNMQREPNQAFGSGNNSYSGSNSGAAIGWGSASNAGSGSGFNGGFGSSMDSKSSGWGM

Binder | binding signal
B1 | 2.22 R (bound/input frequency ratio)
B2 | 0.718 R (bound/input frequency ratio)
B3 | 0.765 R (bound/input frequency ratio)
B4 | 5.97 R (bound/input frequency ratio)
B5 | 0.475 R (bound/input frequency ratio)
B6 | 0.462 R (bound/input frequency ratio)
B7 | 0.257 R (bound/input frequency ratio)
B8 | 1.48 R (bound/input frequency ratio)
B9 | 0.157 R (bound/input frequency ratio)

Reference: article PMC12864922, “TDP-43 directly inhibits mRNA accumulation in neurites through modulation of mRNA stability”
